# Laboratory results from the supplement of paper PMC10037445.
# Whole data set: some 2,900 compounds, median “IRF Lucia reporter activity, fold change vs agonist alone” near 0.9, cut for the highest 2% near 2.8. What follows is part of a selection rich in the highest values, with near analogues and random picks from the rest.
# Assays:
# [1] = tested on: RAW-Dual; assay: IRF Lucia reporter activity, fold change vs agonist alone; cytotoxicity flag (confluency mask): not cytotoxic; higher = enhanced IRF activity
# Method in brief: (§1)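 RAW-Dual macrophages (50,000 cells/well in DMEM, 384-well plates) received 50 nL of library stock by pin tool, then a PRR agonist 1 h later, and were kept at 37 °C, 5% CO2. After 20 hours, supernatant was read for IRF by QuantiLuc luminescence and for NF-κB by QuantiBlue absorbance at 620 nm. Reporter activity is fold change over agonist-alone wells. Cytotoxic wells had IncuCyte confluency below 70% of agonist controls in both mask sets.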
# [2] = tested on: RAW-Dual; assay: IRF Lucia reporter activity, fold change vs agonist alone; higher = enhanced IRF activity; settings: agonist: MPLA (TLR4) […]
# Method in brief: as §1
# [3] = tested on: RAW-Dual; assay: IRF Lucia reporter activity, fold change vs agonist alone; cytotoxicity flag (confluency mask): cytotoxic (confluency <70% of control); higher = enhanced IRF activity
# Method in brief: as §1
# [4] = agonist: 3'3'-cGAMP (STING) 10 ug/mL
# [5] = library stock concentration (final ~1000-fold dilution): 10 mM, cytotoxicity flag (confluency mask): not cytotoxic
smiles,measurement,setting,value
COC(=O)NC(C(=O)N1CCCC1c1ncc(-c2ccc(-c3ccc(-c4cnc(C5CCCN5C(=O)C(NC(=O)OC)C(C)C)[nH]4)cc3)cc2)[nH]1)C(C)C.Cl.Cl (centres undefined) (library stock concentration (final ~1000-fold dilution): 10 mM),IRF Lucia reporter activity,[1]; [4],0.948
same,IRF Lucia reporter activity,[1]; agonist: LPS (TLR4) 0.1 ug/mL,7.56
COC(=O)NC(C(=O)N1CCCC1c1ncc(-c2ccc(-c3ccc(-c4cnc(C5CCCN5C(=O)C(NC(=O)OC)C(C)C)[nH]4)cc3)cc2)[nH]1)C(C)C (centres undefined) (library stock concentration (final ~1000-fold dilution): 10 mM),IRF Lucia reporter activity,[1]; [4],1.04
same,IRF Lucia reporter activity,[1]; agonist: LPS (TLR4) 0.1 ug/mL,4.15
COC(=O)NC(C(=O)N1CCCC1c1ncc(-c2ccc(-c3ccc(-c4cnc(C5CCCN5C(=O)C(NC(=O)OC)C(C)C)[nH]4)cc3)cc2)[nH]1)C(C)C.Cl.Cl (centres undefined),IRF Lucia reporter activity,[2]; [5],5.97
COC(=O)NC(C(=O)N1CC2(CC2)CC1c1ncc(-c2ccc3c(c2)C(F)(F)c2cc(-c4ccc5nc(C6C7CCC(C7)N6C(=O)C(NC(=O)OC)C(C)C)[nH]c5c4)ccc2-3)[nH]1)C(C)C (centres undefined),IRF Lucia reporter activity,[2]; [5],0.979
COCC1CC(c2ncc(-c3ccc4c(c3)COc3cc5c(ccc6[nH]c(C7CCC(C)N7C(=O)C(NC(=O)OC)C(C)C)nc65)cc3-4)[nH]2)N(C(=O)C(NC(=O)OC)c2ccccc2)C1 (centres undefined) (library stock concentration (final ~1000-fold dilution): 10 mM),IRF Lucia reporter activity,[1]; [4],0.767
same,IRF Lucia reporter activity,[1]; agonist: LPS (TLR4) 0.1 ug/mL,0.91
COC(=O)NC(C(=O)N1CCCC1C(=O)Nc1ccc(C2CCC(c3ccc(NC(=O)C4CCCN4C(=O)C(NC(=O)OC)C(C)C)cc3)N2c2ccc(C(C)(C)C)cc2)cc1)C(C)C (centres undefined) (library stock concentration (final ~1000-fold dilution): 10 mM),IRF Lucia reporter activity,[1]; [4],0.995
same,IRF Lucia reporter activity,[1]; agonist: LPS (TLR4) 0.1 ug/mL,1.21
COC(=O)NC(C(=O)N1CCCC1C(=O)Nc1ccc(C2CCC(c3ccc(NC(=O)C4CCCN4C(=O)C(NC(=O)OC)C(C)C)cc3)N2c2ccc(C(C)(C)C)cc2)cc1)C(C)C (centres undefined),IRF Lucia reporter activity,[2]; [5],0.973
COC(=O)NC(C(=O)N1CCCC1c1ncc(-c2ccc3c(c2)OC(c2ccccc2)n2c-3cc3cc(-c4cnc(C5CCCN5C(=O)C(NC(=O)OC)C(C)C)[nH]4)ccc32)[nH]1)C(C)C (centres undefined),IRF Lucia reporter activity,[2]; [5],1.01
COCC1CC(c2ncc(-c3ccc4c(c3)COc3cc5c(ccc6[nH]c(C7CCC(C)N7C(=O)C(NC(=O)OC)C(C)C)nc65)cc3-4)[nH]2)N(C(=O)C(NC(=O)OC)c2ccccc2)C1 (centres undefined),IRF Lucia reporter activity,[2]; [5],0.857
COC(=O)NC(C(=O)N1CC2(CC2)CC1c1ncc(-c2ccc3c(c2)C(F)(F)c2cc(-c4ccc5nc(C6C7CCC(C7)N6C(=O)C(NC(=O)OC)C(C)C)[nH]c5c4)ccc2-3)[nH]1)C(C)C (centres undefined) (library stock concentration (final ~1000-fold dilution): 10 mM),IRF Lucia reporter activity,[1]; [4],0.913
same,IRF Lucia reporter activity,[1]; agonist: LPS (TLR4) 0.1 ug/mL,1.23
COC(=O)NC(C(=O)N1CCCC1c1ncc(-c2ccc(-c3ccc(-c4cnc(C5CCCN5C(=O)C(NC(=O)OC)C(C)C)[nH]4)cc3)cc2)[nH]1)C(C)C (centres undefined),IRF Lucia reporter activity,[2]; [5],3.26
COC(=O)NC(C(=O)N1CCCC1c1ncc(-c2ccc3c(c2)OC(c2ccccc2)n2c-3cc3cc(-c4cnc(C5CCCN5C(=O)C(NC(=O)OC)C(C)C)[nH]4)ccc32)[nH]1)C(C)C (centres undefined) (library stock concentration (final ~1000-fold dilution): 10 mM),IRF Lucia reporter activity,[1]; [4],1.07
same,IRF Lucia reporter activity,[1]; agonist: LPS (TLR4) 0.1 ug/mL,1.16
NC(=O)C(CCC(F)(F)F)N(Cc1ccc(-c2ncon2)cc1F)S(=O)(=O)c1ccc(Cl)cc1 (centres undefined),IRF Lucia reporter activity,[2]; [5],1.3
NC(=O)C(CCC(F)(F)F)N(Cc1ccc(-c2ncon2)cc1F)S(=O)(=O)c1ccc(Cl)cc1 (centres undefined) (library stock concentration (final ~1000-fold dilution): 10 mM),IRF Lucia reporter activity,[1]; [4],0.94
same,IRF Lucia reporter activity,[1]; agonist: LPS (TLR4) 0.1 ug/mL,1.56
CC1COCCN1c1cc(C2(S(C)(=N)=O)CC2)nc(-c2ccnc3[nH]ccc23)n1 (centres undefined) (library stock concentration (final ~1000-fold dilution): 10 mM),IRF Lucia reporter activity,[1]; [4],0.193
same,IRF Lucia reporter activity,[1]; agonist: LPS (TLR4) 0.1 ug/mL,1.39
COc1cc(C=CC(=O)OCC[N+](C)(C)C)cc(OC)c1O (library stock concentration (final ~1000-fold dilution): 10 mM),IRF Lucia reporter activity,[1]; [4],0.894
same,IRF Lucia reporter activity,[1]; agonist: LPS (TLR4) 0.1 ug/mL,1.04
O=c1cc(N2CCOCC2)oc2c(-c3cccc4c3sc3ccccc34)cccc12 (library stock concentration (final ~1000-fold dilution): 2 mM),IRF Lucia reporter activity,[1]; [4],0.548
same,IRF Lucia reporter activity,[1]; agonist: LPS (TLR4) 0.1 ug/mL,7.23
O=c1cc(N2CCOCC2)oc2c(-c3ccccc3)cccc12,IRF Lucia reporter activity,"[2]; library stock concentration (final ~1000-fold dilution): 10 mM, cytotoxicity flag (confluency mask): cytotoxic (confluency <70% of control)",0.627
O=c1nc(N2CCOCC2)oc2c(-c3cccc4c3sc3ccccc34)cccc12 (library stock concentration (final ~1000-fold dilution): 10 mM),IRF Lucia reporter activity,[1]; [4],0.298
same,IRF Lucia reporter activity,[1]; agonist: LPS (TLR4) 0.1 ug/mL,1.03
O=c1cc(N2CCOCC2)oc2c(-c3ccccc3)cccc12 (library stock concentration (final ~1000-fold dilution): 10 mM),IRF Lucia reporter activity,[3]; [4],0.353
same,IRF Lucia reporter activity,[3]; agonist: LPS (TLR4) 0.1 ug/mL,0.393
O=c1cc(N2CCOCC2)oc2c(-c3cccc4c3sc3ccccc34)cccc12,IRF Lucia reporter activity,"[2]; library stock concentration (final ~1000-fold dilution): 2 mM, cytotoxicity flag (confluency mask): not cytotoxic",2.7
COc1ccc(C2OCC3C(c4ccc(OC)c(OC)c4)OCC23)cc1OC (centres undefined) (library stock concentration (final ~1000-fold dilution): 10 mM),IRF Lucia reporter activity,[1]; [4],1.35
same,IRF Lucia reporter activity,[1]; agonist: LPS (TLR4) 0.1 ug/mL,0.899
O=C(C=Cc1ccc(O)cc1)c1ccc(O)cc1O (library stock concentration (final ~1000-fold dilution): 10 mM),IRF Lucia reporter activity,[1]; [4],0.252
same,IRF Lucia reporter activity,[1]; agonist: LPS (TLR4) 0.1 ug/mL,0.535
COC(=O)C1=C(C)NC(C)=C(C(=O)OC(C)(C)CN(C)CCC(c2ccccc2)c2ccccc2)C1c1cccc([N+](=O)[O-])c1 (centres undefined) (library stock concentration (final ~1000-fold dilution): 10 mM),IRF Lucia reporter activity,[1]; [4],0.134
same,IRF Lucia reporter activity,[1]; agonist: LPS (TLR4) 0.1 ug/mL,1.96
